{"source": "PubChem BioAssay", "data": [{"target": "Follistatin-related protein 3 (Homo sapiens) (UniProt O95633)", "sequence (O95633 whole entry, looked up)": "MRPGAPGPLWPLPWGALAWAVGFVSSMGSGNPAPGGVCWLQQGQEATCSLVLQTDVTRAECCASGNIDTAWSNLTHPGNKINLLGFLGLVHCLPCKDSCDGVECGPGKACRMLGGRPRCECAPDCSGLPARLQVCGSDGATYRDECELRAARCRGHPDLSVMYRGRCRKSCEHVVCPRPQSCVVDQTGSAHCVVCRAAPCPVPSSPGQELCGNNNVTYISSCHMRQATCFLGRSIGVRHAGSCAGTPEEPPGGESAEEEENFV", "assay": "compounds binding follistatin-related protein 3 – biochemical, small-molecule microarray, 635 nm fluorescence, primary screen (AID 1105);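 note: score merges emission near 667 nm and signal to noise per printed spot across three slides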", "conditions": "FSTL3 binding, higher = more signal", "values": [{"smiles": "O=C1C2C=CC(C(O)Cc3ccccc3)N(Nc3ccc([N+](=O)[O-])cc3)C2C(=O)N1c1ccccc1", "note": "(stereo unspecified)", "composite z-score": 0.576}, {"smiles": "CC(C)C[C@@H]1NC(=O)[C@H](CC(C)C)NC(=O)[C@@]23C(=O)N[C@@H](Cc4ccccc4)C2[C@H](C)[C@@]2(C)O[C@H]2C3/C=C/CC/C=C/CNC1=O", "note": "(stereo partly specified)", "composite z-score": 0.998}, {"smiles": "COC(=O)[C@@]1(Cc2ccccc2CN=[N+]=[N-])N=C(c2ccc(OCCCO)cc2)O[C@H]1c1ccccc1N=[N+]=[N-]", "composite z-score": -0.0661}, {"smiles": "CCOC(=O)C[C@H]1[C@H](OC(=O)Cc2ccc3c(c2)OCO3)[C@@H](NC(=O)c2ccc3ccccc3c2)c2cc(OCCCO)ccc2N1C(=O)Cc1ccc(OC)cc1", "composite z-score": 0.439}, {"smiles": "C[N+](C)(C)CCCCNC(=O)[C@H]1C[C@H]2C(=O)NCC(=O)N2[C@H]1c1cccc(OCCO)c1", "composite z-score": 1.49}, {"smiles": "C=C(/C(=C/C[C@@H](OC(=O)c1ccncc1)c1ccc(CO)o1)c1cnc2ccccc2c1)C(C)C", "composite z-score": 1.43}, {"smiles": "CCCNC(=O)[C@@]1(Sc2ccc(C)cc2)CC(=O)N(Cc2ccccc2Cl)[C@@H]1c1ccc(CO)cc1", "composite z-score": 1.06}, {"smiles": "COC(=O)Cn1c(C(=O)N2CCCC2)cc2c1C[C@H]1CN(C(=O)c3ccccc3)[C@@](Cc3ccccc3)(C(=O)OC)[C@@H]21", "composite z-score": 0.105}, {"smiles": "NC(=O)NCC#Cc1ccc2c(c1)[C@]1(C(=O)N2)[C@H](C(=O)N2CCCCCCC2)[C@H]2C(=O)O[C@H](c3ccccc3)[C@H](c3ccccc3)N2[C@@H]1c1ccccc1OCCO", "composite z-score": 1.71}, {"smiles": "Cc1ccc(S[C@]2(C(=O)NCCCN(C)C)CC(=O)N(C3CCCCC3)[C@@H]2c2ccc(CO)cc2I)cc1", "composite z-score": -0.593}, {"smiles": "CCN1C(C)=C(C(=O)OC)[C@@H](c2ccccc2)N2C(=O)[C@@]3(C(=O)OC)O[C@@]12[C@@H]1C(=O)N(C)C(=O)[C@@H]13", "composite z-score": 1.41}, {"smiles": "CO[C@H]1COC(=O)[C@H](C)NC(=O)CC=C[C@@H](C)[C@H](NS(=O)(=O)c2ccc(C)cc2)COC(=O)CC=C[C@@H]1C", "composite z-score": 0.956}, {"smiles": "Cc1ccc(S(=O)(=O)N[C@H]2COC(=O)CC=C[C@H](C)COC(=O)N[C@@H](C)C(=O)CC=C[C@@H]2C)cc1", "composite z-score": 1.4}, {"smiles": "CN1C2C=C(c3ccc(CO)cc3)C(C3C(=O)N(C(N)=O)C(=O)C32)C1c1cccs1", "note": "(stereo unspecified)", "composite z-score": -0.623}, {"smiles": "CCCC=C(CCC)[C@@H](NS(=O)(=O)c1ccc(C(F)(F)F)cc1)c1ccc(-c2ccccc2)cc1", "composite z-score": 0.38}, {"smiles": "CO[C@H]1COC(=O)[C@@H](C)NC(=O)CC=C[C@@H](C)[C@H](OC)COC(=O)CC=C[C@@H]1C", "composite z-score": 1.34}, {"smiles": "C=CCC(OC(C)=O)[C@@H]1[C@@H](N(Cc2cc3ccccc3o2)C(=O)Cc2ccc(F)cc2)c2cc(OCCCO)ccc2N1C(=O)c1ccc(-c2ccccc2)cc1", "note": "(stereo partly specified)", "composite z-score": -0.346}, {"smiles": "Cc1ccc(N2C(=O)c3ccccc3[C@@H](C(=O)NCc3ccccc3)[C@@H]2c2ccc(CO)cc2)nc1", "composite z-score": -0.526}, {"smiles": "CCCC[C@@H]1C[C@H]1[C@@H](NC(=O)c1ccccc1)c1ccccc1C(F)(F)F", "composite z-score": -0.0027}, {"smiles": "CN1C(=O)C2C=CC(C(O)c3ccc(N(C)C)cc3)N(Nc3ccc([N+](=O)[O-])cc3[N+](=O)[O-])C2C1=O", "note": "(stereo unspecified)", "composite z-score": 1.2}, {"smiles": "O=C1C2C=CC(C(O)C#Cc3ccccc3)N(Nc3ccccc3)C2C(=O)N1c1ccccc1", "note": "(stereo unspecified)", "composite z-score": -0.445}, {"smiles": "Cc1ccc(S[C@]2(C(=O)NCCN3CCOCC3)CC(=O)N(C3Cc4ccccc4C3)[C@@H]2c2ccc(CO)cc2I)cc1", "composite z-score": -0.359}, {"smiles": "O=C1O[C@@H](c2ccccc2)[C@@H](c2ccccc2)N2[C@@H](c3ccc(O)cc3)[C@]3(C(=O)Nc4ccccc43)[C@@H](C(=O)N3CCN(c4ncccn4)CC3)[C@H]12", "composite z-score": 0.0146}, {"smiles": "C=CC[C@]1(C(=O)NCC(O)CO)N=C(c2ccc(OCCCO)cc2)O[C@H]1c1ccccc1", "note": "(stereo partly specified)", "composite z-score": -1.7}, {"smiles": "CC[C@@H]1C=C(C(=O)O)[C@H](c2ccccc2)N1S(=O)(=O)c1ccc([N+](=O)[O-])cc1", "composite z-score": 0.0657}, {"smiles": "CN1CCC(CCCO)=CC1C1CC1", "note": "(stereo unspecified)", "composite z-score": 0.0254}, {"smiles": "C=CC[C@]1(C(=O)N2CCCCC2)N=C(c2ccc(OCCCO)cc2)O[C@H]1c1ccccc1N=[N+]=[N-]", "composite z-score": 1.3}, {"smiles": "COc1cccc([C@@H]2[C@@H](C)CC[C@H]3C(=O)N4[C@H](c5cccc(OC)c5)[C@@H](C)CC[C@H]4C(=O)N23)c1", "composite z-score": 0.75}, {"smiles": "COCCOC(=O)N1C(=O)[C@@]2(c3cc(C#CC4=CCCCC4)ccc31)[C@H](c1ccc(O)cc1)N1[C@H](c3ccccc3)[C@H](c3ccccc3)OC(=O)[C@H]1[C@@H]2C(=O)N1CCCCCCC1", "composite z-score": 1.24}, {"smiles": "C=CCC(OC(C)=O)[C@@H]1[C@@H](N(Cc2cccc3ccccc23)C(=O)c2ccc(C)cc2)c2cc(OCCCO)ccc2N1C(=O)c1ccc(-c2ccccc2)cc1", "note": "(stereo partly specified)", "composite z-score": 0.268}, {"smiles": "C=CCN1C(=O)[C@]2(O[C@H](CCn3cc(CCO)nn3)[C@@H]([Si](C)(C)c3ccc(OC)cc3)[C@@H]2C)c2cc(NC(=O)c3ccc(OC)cc3)ccc21", "composite z-score": 0.876}, {"smiles": "CC(=O)NCCCC[C@@H]1NC(=O)[C@@H]2C[C@H](C(=O)NCCCCCCN(C)C)[C@H](c3ccc(O)cc3)N2C1=O", "composite z-score": 1.5}, {"smiles": "CO[C@@H]1COC(=O)[C@H](COCc2ccccc2)NC(=O)CC=C[C@@H](C)[C@H](OC)COC(=O)[C@H](COCc2ccccc2)NC(=O)CC=C[C@H]1C", "composite z-score": 0.424}, {"smiles": "COCCOC(=O)N1C(=O)[C@@]2(c3ccccc31)[C@H](C(=O)N1CCc3cc(OC)c(OC)cc3C1)[C@H]1C(=O)O[C@H](c3ccccc3)[C@H](c3ccccc3)N1[C@@H]2c1ccccc1OCCO", "composite z-score": 0.606}, {"smiles": "C=C(CCCC)/C(=C/C[C@@H](OC(=O)c1ccncc1)c1cccc(OCCO)c1)c1cc(C(=O)OC)ccc1OC", "composite z-score": 0.933}, {"smiles": "C#CCCCON=C1C[C@@H](O)[C@@H](O)[C@@H]2[C@@H]3C(=O)N(Cc4ccc5c(c4)OCO5)C(=O)[C@@H]3CC[C@@H]12", "composite z-score": 0.862}]}]}
